The source made the active and inactive calls.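 Rule for the calls, unless noted: active = inhibition of the reporter signal at or above 50%; inactive = inhibition below 50%.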
Key:
[1] = inhibitors of TNFa-induced NFkB p65 translocation, primary screen, imaging, HUVEC, MLSMR starter and 10KST1 sets (AID 438;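 active = inhibition above 20% together with a positive visual image hit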;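 note: compound added about 3h40 before a 20 min TNFalpha stimulation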;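 for inhibition: signal is the nuclear over cytoplasmic p65 intensity ratio per well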); conditions: HUVEC TNFa-induced p65 nuclear translocation; cell count: measured here: nuclei count (cytotoxicity indicator), at 2.08 µM; inhibition: at 2 µM, stronger effect = higher value, 0% TNFa-plus-vehicle, 100% no-TNFa wells
[2] = inhibitors of mutant huntingtin aggregation, primary screen, imaging, exon1htt(103Q)mCFP cells, high-content imaging (AID 483;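 active = visual image review flags a hit and inhibition of aggregation exceeds 20%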;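 note: compound exposure lasted 3 days before fixation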;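 for nuclei count: percent of the per-plate median nuclei count of sample wells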); conditions: exon1htt(103Q)mCFP cell line, aggregate imaging, at 2 µM; inhibition of aggregation: stronger effect = higher value; nuclei count: measured here: cell count, toxicity
[3] = inhibitors of E-selectin induction by TNFa, primary screen, imaging, HUVEC, immunofluorescence, MLSMR starter and 10KST1 sets (AID 487;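 active = visually confirmed hit in the image check and inhibition above 20%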;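 for inhibition: signal is fraction of cell area covered by stained E-selectin grains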;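 for nuclei count: 100% = median nuclei count of all wells on the same plate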); conditions: HUVEC TNFalpha-induced E-selectin immunofluorescence imaging, at 2 µM; inhibition: stronger effect = higher value; nuclei count: measured here: cell number, toxicity
[4] = target: Voltage-gated potassium channel subunit beta-2 (Rattus norvegicus) (UniProt P62483); assay: KvBeta enzyme negative modulators, primary screen, biochemical, NADPH fluorescence (AID 622;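 active = fluorescence slope higher than the sample average by over 3 SD, cut at about -0.22 in these data, passing the limit was not always enough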;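 note: slope of raw intensity against log time taken from 70 to 1610 s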); conditions: recombinant KvBeta, 4-cyanobenzaldehyde reduction, at 10 µM, stronger effect = higher value
[5] = target: Voltage-gated potassium channel subunit beta-2 (Rattus norvegicus) (UniProt P62483); assay: KvBeta positive modulators, primary screen, biochemical, NADPH fluorescence (AID 623;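 active = NADPH fluorescence slope more negative than the mean of all samples by about 3 SD, 99.7% confidence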;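 note: fluorescence intensity change per second fitted from 20 to 320 s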); conditions: Recombinant KvBeta, NADPH fluorescence decrease slope, 10 min; at 10 µM; stronger effect = lower value
[6] = target: Alpha-2C adrenergic receptor (Homo sapiens) (UniProt P18825); assay: modulators of alpha2C/GIRK thallium flux, primary screen, cell-based, HEK293 alpha2C/GIRK1/2 (AID 624;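 active = fluorescence slope after compound addition differing from the mean of all screened samples at 99.7% confidence, in either direction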;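 note: slope of fluorescence ratio to pre-addition baseline per second over 15 to 24 s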); conditions: thallium flux BTC fluorescence, at 10 µM, actives lie on both sides
[7] = inhibitors of Sendai virus-induced IRF3 signaling, primary screen, TLR/RLR signaling modifier project, cell-based, Sendai virus stimulus, luciferase, 10K MLSCN set (AID 602276;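 active = inhibition at or above 50% at 10 µM; inactive = inhibition below 50%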;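 note: firefly luciferase from ISG56 promoter only with Renilla not read in this screen; 0% = Sendai virus plus DMSO and 100% = medium plus DMSO without virus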); conditions: HEK293 RL24 IRF3 luciferase reporter, at 10 µM, stronger effect = higher value
[8] = inhibitors of poly I:C-induced TLR3 signaling, primary screen, cell-based, poly I:C stimulus, luciferase, 10K MLSCN set (AID 602277); conditions: HEK293-TLR3 RL24 IRF3 luciferase reporter, at 10 µM, stronger effect = higher value

Voltage-gated potassium channel subunit beta-2 (Rattus norvegicus), sequence (P62483 whole entry, looked up): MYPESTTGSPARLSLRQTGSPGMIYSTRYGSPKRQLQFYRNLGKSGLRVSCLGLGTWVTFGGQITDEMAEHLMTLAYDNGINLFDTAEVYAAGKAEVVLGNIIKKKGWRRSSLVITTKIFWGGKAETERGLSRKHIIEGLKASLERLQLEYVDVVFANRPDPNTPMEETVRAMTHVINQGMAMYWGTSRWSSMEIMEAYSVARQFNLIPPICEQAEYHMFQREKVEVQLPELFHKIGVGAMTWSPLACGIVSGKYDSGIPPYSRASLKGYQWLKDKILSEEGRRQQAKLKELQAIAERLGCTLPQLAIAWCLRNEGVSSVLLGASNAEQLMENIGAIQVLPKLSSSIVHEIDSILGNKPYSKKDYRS
Alpha-2C adrenergic receptor (Homo sapiens), sequence (P18825 whole entry, looked up): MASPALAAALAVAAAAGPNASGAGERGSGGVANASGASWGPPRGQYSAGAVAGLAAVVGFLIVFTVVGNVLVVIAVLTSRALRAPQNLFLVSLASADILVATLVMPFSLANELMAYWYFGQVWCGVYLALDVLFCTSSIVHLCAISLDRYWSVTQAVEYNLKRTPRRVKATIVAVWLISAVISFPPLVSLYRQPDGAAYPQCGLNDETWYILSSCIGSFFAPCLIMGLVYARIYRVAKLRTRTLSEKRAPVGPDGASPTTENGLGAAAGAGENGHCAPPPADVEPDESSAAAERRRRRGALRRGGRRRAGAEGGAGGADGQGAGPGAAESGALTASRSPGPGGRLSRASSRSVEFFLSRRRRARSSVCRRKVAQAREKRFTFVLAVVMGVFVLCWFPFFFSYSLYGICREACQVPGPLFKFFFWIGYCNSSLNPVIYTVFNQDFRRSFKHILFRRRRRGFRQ

Cc1c(NC(=O)C(C)Oc2ncnc3ccccc23)c(=O)n(-c2ccccc2)n1C (centres undefined)
cell count [1]: 547 | inhibition [1]: -1.7% (inactive) | inhibition of aggregation [2]: -8.5% (inactive) | nuclei count [2]: 78% | inhibition [3]: -5.8% (inactive) | nuclei count [3]: 111% | fluorescence slope [4]: -0.506 (inactive) | NADPH fluorescence slope [5]: -5e-05 (inactive) | slope [6]: 0.00757 (inactive) | inhibition [7]: -7.59% (inactive) | inhibition [8]: 19.3% (inactive)

O=P(O)(O)C(O)C(F)(F)C(F)(F)C(F)(F)C(F)F (centres undefined)
cell count [1]: 436 | inhibition [1]: 8.1% (inactive) | inhibition of aggregation [2]: -7% (inactive) | nuclei count [2]: 108% | inhibition [3]: 12.7% (inactive) | nuclei count [3]: 127% | fluorescence slope [4]: -0.31 (inactive) | NADPH fluorescence slope [5]: -2e-06 (inactive) | slope [6]: 0.0027 (inactive) | inhibition [7]: 19.8% (inactive) | inhibition [8]: 17.5% (inactive)

O=C(NCCN1CCOCC1)c1ccc2c(c1)N(Cc1ccccc1F)C(=O)CS2
cell count [1]: 591 | inhibition [1]: 5.8% (inactive) | inhibition of aggregation [2]: 6% (inactive) | nuclei count [2]: 67.6% | inhibition [3]: -51.7% (inactive) | nuclei count [3]: 111% | fluorescence slope [4]: -0.456 (inactive) | NADPH fluorescence slope [5]: -2e-06 (inactive) | slope [6]: 0.00607 (inactive) | inhibition [7]: 9.96% (inactive) | inhibition [8]: 22.6% (inactive)

Cn1c(=O)c2c(nc(CN3CCN(c4ccccc4F)CC3)n2CCN2CCOCC2)n(C)c1=O
cell count [1]: 317 | inhibition [1]: -6.9% (inactive) | inhibition of aggregation [2]: 13.3% (inactive) | nuclei count [2]: 114% | inhibition [3]: -26.9% (inactive) | nuclei count [3]: 107% | fluorescence slope [4]: -0.288 (inactive) | NADPH fluorescence slope [5]: -2.7e-05 (inactive) | slope [6]: 0.00647 (inactive) | inhibition [7]: 17.6% (inactive) | inhibition [8]: 17.1% (inactive)

CC1=C(C(=O)OC(C)C)C(c2cccc(F)c2)n2ncnc2N1 (centres undefined)
cell count [1]: 752 | inhibition [1]: 0% (inactive) | inhibition of aggregation [2]: 19% (inactive) | nuclei count [2]: 95.5% | inhibition [3]: -76.3% (inactive) | nuclei count [3]: 114% | fluorescence slope [4]: -0.6 (inactive) | NADPH fluorescence slope [5]: 1.6e-05 (inactive) | slope [6]: 0.00586 (inactive) | inhibition [7]: -7.13% (inactive) | inhibition [8]: 22.1% (inactive)

COc1ccc(CCNc2oc(Cc3cccc4ccccc34)nc2C#N)cc1OC
cell count [1]: 718 | inhibition [1]: 13.9% (inactive) | inhibition of aggregation [2]: 8.4% (inactive) | nuclei count [2]: 81.2% | inhibition [3]: 24.2% (inactive) | nuclei count [3]: 88.7% | fluorescence slope [4]: -0.396 (inactive) | NADPH fluorescence slope [5]: -8.6e-06 (inactive) | slope [6]: 0.00516 (inactive) | inhibition [7]: 17.3% (inactive) | inhibition [8]: 6.78% (inactive)

Cc1cc2ccccc2n1CCNC(=O)c1ccc(S(=O)(=O)N2CCOCC2)cc1
cell count [1]: 194 | inhibition [1]: 0.8% (inactive) | inhibition of aggregation [2]: 14.3% (inactive) | nuclei count [2]: 93.1% | inhibition [3]: -41.3% (inactive) | nuclei count [3]: 101% | fluorescence slope [4]: -0.603 (inactive) | NADPH fluorescence slope [5]: -1.9e-05 (inactive) | slope [6]: 0.00522 (inactive) | inhibition [7]: 13.5% (inactive) | inhibition [8]: 30% (inactive)

Nc1c(N2CCCCC2)c(=O)[nH]c(=O)n1-c1ccccc1
cell count [1]: 751 | inhibition [1]: 2.4% (inactive) | inhibition of aggregation [2]: 3% (inactive) | nuclei count [2]: 106% | inhibition [3]: -0.1% (inactive) | nuclei count [3]: 109% | fluorescence slope [4]: -0.456 (inactive) | NADPH fluorescence slope [5]: 4.1e-05 (inactive) | slope [6]: 0.00376 (inactive) | inhibition [7]: -4.05% (inactive) | inhibition [8]: -5.22% (inactive)

O=C(CSc1nc2cc(Cl)ccc2s1)N1CCN(C(=O)c2ccco2)CC1
cell count [1]: 725 | inhibition [1]: 2.4% (inactive) | inhibition of aggregation [2]: 15.7% (inactive) | nuclei count [2]: 97.9% | inhibition [3]: -126% (inactive) | nuclei count [3]: 141% | fluorescence slope [4]: -0.482 (inactive) | NADPH fluorescence slope [5]: -5.8e-05 (inactive) | slope [6]: 0.00555 (inactive) | inhibition [7]: 21.6% (inactive) | inhibition [8]: 27.6% (inactive)

Oc1ccc(Nc2nc(-c3ccc(O)cc3)cs2)cc1
cell count [1]: 277 | inhibition [1]: 15.1% (inactive) | inhibition of aggregation [2]: 18.9% (inactive) | nuclei count [2]: 71.8% | inhibition [3]: -20.5% (inactive) | nuclei count [3]: 124% | fluorescence slope [4]: -0.429 (inactive) | NADPH fluorescence slope [5]: -4.3e-05 (inactive) | slope [6]: 0.00332 (inactive) | inhibition [7]: -43% (inactive) | inhibition [8]: -59.8% (inactive)

CC1=C(C)C(=O)NC(Nc2nc(C)c3cc(C)cc(C)c3n2)N1 (centres undefined)
cell count [1]: 540 | inhibition [1]: -14.3% (inactive) | inhibition of aggregation [2]: -9.7% (inactive) | nuclei count [2]: 103% | inhibition [3]: 5.2% (inactive) | nuclei count [3]: 115% | fluorescence slope [4]: -0.285 (inactive) | NADPH fluorescence slope [5]: -2.3e-05 (inactive) | slope [6]: 0.00676 (inactive) | inhibition [7]: 7.09% (inactive) | inhibition [8]: -49.5% (inactive)

CCOc1cc(NC(=O)c2ccccn2)c(OCC)cc1NC(=O)CC(C)C
cell count [1]: 609 | inhibition [1]: -11.5% (inactive) | inhibition of aggregation [2]: -0.3% (inactive) | nuclei count [2]: 115% | inhibition [3]: -76.1% (inactive) | nuclei count [3]: 119% | fluorescence slope [4]: -0.615 (inactive) | NADPH fluorescence slope [5]: 4.7e-06 (inactive) | slope [6]: 0.00499 (inactive) | inhibition [7]: -9.2% (inactive) | inhibition [8]: -24.5% (inactive)

COCCN(CCOC)C(=O)c1sc2nc(-c3ccccc3)cn2c1C
cell count [1]: 752 | inhibition [1]: -10.7% (inactive) | inhibition of aggregation [2]: -5.6% (inactive) | nuclei count [2]: 119% | inhibition [3]: -55.5% (inactive) | nuclei count [3]: 127% | fluorescence slope [4]: -0.39 (inactive) | NADPH fluorescence slope [5]: -9.4e-06 (inactive) | slope [6]: 0.00336 (inactive) | inhibition [7]: 9.08% (inactive) | inhibition [8]: 7.03% (inactive)

CC1Cc2nc(SCC(N)=O)n(Cc3ccccc3)c(=O)c2S1 (centres undefined)
cell count [1]: 633 | inhibition [1]: -14% (inactive) | inhibition of aggregation [2]: 1.8% (inactive) | nuclei count [2]: 90.7% | inhibition [3]: -15.2% (inactive) | nuclei count [3]: 113% | fluorescence slope [4]: -0.438 (inactive) | NADPH fluorescence slope [5]: 2.5e-05 (inactive) | slope [6]: 0.00575 (inactive) | inhibition [7]: -2.11% (inactive) | inhibition [8]: 36% (inactive)

— PubChem BioAssay
